Experimental data as given in PubChem BioAssay.
The source made the active and inactive calls.

What was measured:
[1] = tested on: Plasmodium falciparum Sir2 (PF13_0152, Sir2A); assay: pfSir2 binders on small-molecule microarrays, primary screen, biochemical, small-molecule microarray, 635 nm fluorescence (AID 1098); conditions: small-molecule microarray binding, fluorescence 635 nm; higher = more signal;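 further: score merges spot fluorescence intensity with its signal-to-noise ratio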
[2] = small-molecule microarray binders of probe aDKK1, primary screen, biochemical, biotinylated probe, 635/667 nm fluorescence (AID 1099); conditions: higher = more signal;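 further: score merges 667nm spot fluorescence with signal to noise across triplicate slides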
[3] = small-molecule microarray binders of probe aCHRDL2, primary screen, biochemical, biotinylated probe, 635/667 nm fluorescence (AID 1100); conditions: higher = more signal
[4] = splicing luciferase reporter signal modulators, primary screen, spliceosome inhibition project, cell-based, HEK293, splice +/- reporter (AID 1101); conditions: luminescence, 24 h, higher = more signal, called active from +8 up or from −8 down;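 further: HEK293 cells carrying a splicing-competent luciferase reporter gene; test concentration not given here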
[5] = target: Fibroblast growth factor 10 (Homo sapiens) (UniProt O15520); assay: FGF10 binders on small-molecule microarrays, primary screen, biochemical, small-molecule microarray, 635 nm fluorescence (AID 1102); conditions: FGF10 binding, fluorescence 635 nm, higher = more signal
Chain of Fibroblast growth factor 10 (Homo sapiens) (O15520 whole entry, looked up): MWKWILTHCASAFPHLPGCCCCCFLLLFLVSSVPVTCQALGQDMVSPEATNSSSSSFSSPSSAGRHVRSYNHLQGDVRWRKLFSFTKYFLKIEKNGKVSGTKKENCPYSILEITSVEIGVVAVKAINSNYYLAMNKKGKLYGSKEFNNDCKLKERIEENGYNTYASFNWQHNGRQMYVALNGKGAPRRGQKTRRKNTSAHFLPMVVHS

[6] = tested on: glycogen synthase kinase-3 (GSK3A per assay name; protocol says GSK3B); assay: GSK3 binders on small-molecule microarrays, primary screen, biochemical, small-molecule microarray, 635 nm fluorescence, GSK3A (AID 1103); conditions: small-molecule microarray binding, fluorescence 635 nm; higher = more signal; further: the record names both GSK3A and GSK3B
[7] = target: Epidermal growth factor receptor (Homo sapiens) (UniProt P00533); assay: EGFR binders on small-molecule microarrays, primary screen, biochemical, small-molecule microarray, 635 nm fluorescence (AID 1104); conditions: EGFR binding, higher = more signal;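 further: score merges 667 nm emission intensity with spot signal to noise over triplicate slides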
Chain of Epidermal growth factor receptor (Homo sapiens) (P00533 whole entry, looked up): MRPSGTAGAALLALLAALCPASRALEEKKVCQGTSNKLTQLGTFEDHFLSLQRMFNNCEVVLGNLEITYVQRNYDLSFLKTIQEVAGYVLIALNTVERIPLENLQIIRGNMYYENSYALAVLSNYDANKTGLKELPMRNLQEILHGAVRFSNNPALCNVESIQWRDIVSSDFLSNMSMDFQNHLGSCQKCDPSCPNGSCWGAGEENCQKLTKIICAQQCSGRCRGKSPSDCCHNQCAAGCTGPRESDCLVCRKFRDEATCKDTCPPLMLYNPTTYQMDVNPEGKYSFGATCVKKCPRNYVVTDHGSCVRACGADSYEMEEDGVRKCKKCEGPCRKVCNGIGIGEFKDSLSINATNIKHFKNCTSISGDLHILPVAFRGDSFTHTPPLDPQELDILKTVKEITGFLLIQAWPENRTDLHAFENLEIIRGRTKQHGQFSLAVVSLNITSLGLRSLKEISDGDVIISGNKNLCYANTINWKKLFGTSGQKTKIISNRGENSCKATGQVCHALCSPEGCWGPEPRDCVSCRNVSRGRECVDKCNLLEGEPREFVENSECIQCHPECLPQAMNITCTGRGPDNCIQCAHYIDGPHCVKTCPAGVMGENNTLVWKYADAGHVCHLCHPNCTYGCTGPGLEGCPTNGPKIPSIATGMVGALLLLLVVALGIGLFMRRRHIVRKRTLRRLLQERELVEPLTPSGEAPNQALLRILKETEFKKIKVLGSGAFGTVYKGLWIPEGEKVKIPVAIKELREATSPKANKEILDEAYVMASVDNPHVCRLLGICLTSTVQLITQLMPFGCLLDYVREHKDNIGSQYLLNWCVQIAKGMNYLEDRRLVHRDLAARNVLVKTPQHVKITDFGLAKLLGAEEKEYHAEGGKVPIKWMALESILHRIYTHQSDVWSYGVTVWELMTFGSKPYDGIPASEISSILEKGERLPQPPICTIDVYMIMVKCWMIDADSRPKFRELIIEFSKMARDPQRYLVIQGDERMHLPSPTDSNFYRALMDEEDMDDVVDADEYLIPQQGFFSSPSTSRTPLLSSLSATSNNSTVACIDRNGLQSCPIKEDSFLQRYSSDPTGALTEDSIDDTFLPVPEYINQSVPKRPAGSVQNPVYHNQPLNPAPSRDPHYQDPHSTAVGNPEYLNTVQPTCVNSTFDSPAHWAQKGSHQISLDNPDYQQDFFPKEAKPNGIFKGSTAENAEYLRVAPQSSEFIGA

[8] = target: Follistatin-related protein 3 (Homo sapiens) (UniProt O95633); assay: FSTL3 binders on small-molecule microarrays, primary screen, biochemical, small-molecule microarray, 635 nm fluorescence (AID 1105); conditions: FSTL3 binding, higher = more signal;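 further: score merges emission near 667 nm and signal to noise per printed spot across three slides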
Chain of Follistatin-related protein 3 (Homo sapiens) (O95633 whole entry, looked up): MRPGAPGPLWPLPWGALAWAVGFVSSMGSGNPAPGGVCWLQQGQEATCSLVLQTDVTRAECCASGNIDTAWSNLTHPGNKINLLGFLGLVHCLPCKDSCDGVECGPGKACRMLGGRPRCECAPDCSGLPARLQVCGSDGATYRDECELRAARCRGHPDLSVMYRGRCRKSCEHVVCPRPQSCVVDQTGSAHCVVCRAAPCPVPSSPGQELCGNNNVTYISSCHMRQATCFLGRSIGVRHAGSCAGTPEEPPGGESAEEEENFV

[9] = target: Dickkopf-related protein 1 (Homo sapiens) (UniProt O94907); assay: DKK1 binders on small-molecule microarrays, primary screen, biochemical, small-molecule microarray, 635 nm fluorescence scan (AID 1106); conditions: DKK1 binding, higher = more signal;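 further: score merges emission near 667 nm with signal to noise over three replicate slides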
Chain of Dickkopf-related protein 1 (Homo sapiens) (O94907 whole entry, looked up): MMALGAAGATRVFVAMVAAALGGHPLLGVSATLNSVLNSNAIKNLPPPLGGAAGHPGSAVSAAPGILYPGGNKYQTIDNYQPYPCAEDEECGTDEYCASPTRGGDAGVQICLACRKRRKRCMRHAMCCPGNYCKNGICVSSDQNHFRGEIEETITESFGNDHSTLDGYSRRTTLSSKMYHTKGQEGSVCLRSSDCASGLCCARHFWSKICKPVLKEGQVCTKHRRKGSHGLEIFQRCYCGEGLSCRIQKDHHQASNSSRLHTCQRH

[10] = tested on: Inhibin beta A chain (activin A); assay: INHBA (activin A) binders on microarrays, primary screen, biochemical, small-molecule microarray, 635 nm fluorescence scan (AID 1107); conditions: small-molecule microarray binding, higher = more signal;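 further: mouse activin A protein probed at 4.33 µg/mL on printed slides; score merges bound-protein fluorescence near 667 nm with spot signal-to-noise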
[11] = tested on: Human papillomavirus type 1a protein E7 (residues 44-93); assay: HPV1a E7 fragment binders on microarrays, primary screen, biochemical, small-molecule microarray, residues 44-93, 635 nm fluorescence (AID 1108); conditions: small-molecule microarray binding, fluorescence 635 nm; higher = more signal;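 further: E7 fragment applied at 1 µg/mL in TBST for 1 h at 4 C; score combines spot fluorescence with its signal to noise ratio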
[12] = modulators of HCV replicon luciferase signal, primary screen, HCV replication inhibitor project, Huh7 cells, luciferase reporter (AID 1109); conditions: 48 h, higher = more signal;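 further: huh7 hepatoma cells harbouring a luciferase neomycin HCV replicon reporter; luciferase luminescence as measure of HCV replicon replication; test concentration not given here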
[13] = target: Left-right determination factor 2 (Homo sapiens) (UniProt O00292); assay: LEFTY2 binders on small-molecule microarrays, primary screen, biochemical, small-molecule microarray, 635 nm fluorescence scan (AID 1110); conditions: LEFTY2 binding, higher = more signal
Chain of Left-right determination factor 2 (Homo sapiens) (O00292 whole entry, looked up): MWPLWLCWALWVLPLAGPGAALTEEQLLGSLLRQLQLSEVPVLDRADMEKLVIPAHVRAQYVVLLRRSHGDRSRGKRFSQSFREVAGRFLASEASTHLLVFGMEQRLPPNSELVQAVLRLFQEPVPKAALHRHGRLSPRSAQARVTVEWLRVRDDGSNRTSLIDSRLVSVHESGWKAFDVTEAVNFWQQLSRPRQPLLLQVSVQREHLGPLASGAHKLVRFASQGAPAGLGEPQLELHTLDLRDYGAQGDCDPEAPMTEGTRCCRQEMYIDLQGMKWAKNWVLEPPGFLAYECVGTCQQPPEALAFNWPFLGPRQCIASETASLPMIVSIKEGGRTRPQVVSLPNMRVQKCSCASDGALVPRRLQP

[14] = target: Calmodulin-1 (Homo sapiens) (UniProt P0DP23); assay: CALM1 binders on microarrays, EGTA buffer, profiling panel, biochemical, small-molecule microarray, Cy5-labelled CALM1 (AID 1111); conditions: Cy5-CALM1 binding fluorescence, higher = more signal;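 further: labelled calmodulin applied in Tris saline Tween buffer holding calcium plus EGTA and DTT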
[15] = target: Calmodulin-1 (Homo sapiens) (UniProt P0DP23); assay: calcium-bound CALM1 binders on microarrays, profiling panel, artefact control for SMM control-protein annotation, biochemical, small-molecule microarray, Cy5-labelled CALM1, plus calcium (AID 1112); conditions: Cy5-CALM1 binding fluorescence, higher = more signal;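 further: score merges spot fluorescence with signal to noise from triplicate slides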
[16] = small-molecule microarray binders of probe aWnt5a, primary screen, biochemical, biotinylated probe, 635/667 nm fluorescence (AID 1113); conditions: higher = more signal;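 further: score merges 667 nm fluorescence intensity with signal-to-noise per printed feature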
[17] = small-molecule microarray binders of probe aShh, primary screen, biochemical, biotinylated probe, 635/667 nm fluorescence (AID 1114); conditions: higher = more signal;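 further: probe is biotin-labelled aShh protein from a stem cell growth factor screen; measures binding of labelled protein to compounds printed on the slide; score merges feature fluorescence at 667 nm with signal-to-noise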
[18] = small-molecule microarray binders of probe aNog, primary screen, biochemical, biotinylated probe, 635/667 nm fluorescence (AID 1115); conditions: higher = more signal;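 further: probe is biotinylated aNog protein used at 0.15 µg/mL for 1 h at 4 C; z-score combines 667 nm fluorescence of each spot with its signal to noise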
[19] = target: Torsin-1A-interacting protein 1 (Homo sapiens) (UniProt Q5JTV8); assay: LAP1 binders from COS7 cell lysate, primary screen, small-molecule microarray, 635/667 nm fluorescence (AID 1116); conditions: COS7-hLAP1 lysate binding, 635 nm fluorescence, higher = more signal
Chain of Torsin-1A-interacting protein 1 (Homo sapiens) (Q5JTV8 whole entry, looked up): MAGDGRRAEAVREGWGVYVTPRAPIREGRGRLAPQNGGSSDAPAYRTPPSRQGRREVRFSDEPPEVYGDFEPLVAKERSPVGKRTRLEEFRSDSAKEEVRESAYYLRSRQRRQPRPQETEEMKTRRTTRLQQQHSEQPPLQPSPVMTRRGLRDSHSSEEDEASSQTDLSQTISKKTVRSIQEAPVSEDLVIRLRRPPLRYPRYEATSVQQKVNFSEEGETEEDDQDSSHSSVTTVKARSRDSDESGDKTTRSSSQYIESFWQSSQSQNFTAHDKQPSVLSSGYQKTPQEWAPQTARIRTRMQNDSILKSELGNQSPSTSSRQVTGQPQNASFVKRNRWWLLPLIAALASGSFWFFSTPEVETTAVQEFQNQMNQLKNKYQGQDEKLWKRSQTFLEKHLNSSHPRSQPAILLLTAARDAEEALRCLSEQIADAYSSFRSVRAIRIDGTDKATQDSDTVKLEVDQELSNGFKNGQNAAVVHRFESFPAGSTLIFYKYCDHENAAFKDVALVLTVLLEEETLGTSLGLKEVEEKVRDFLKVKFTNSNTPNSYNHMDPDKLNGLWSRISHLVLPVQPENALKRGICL

[20] = target: Alpha-bungarotoxin (Bungarus multicinctus) (UniProt P60615); assay: alpha-bungarotoxin binders on microarray, profiling panel, artefact control for SMM control protein annotation, biochemical, small-molecule microarray, Alexa647 label, 635/667 nm fluorescence (AID 1117); conditions: alpha-BTX-A647 binding fluorescence, higher = more signal
Chain of Alpha-bungarotoxin (Bungarus multicinctus) (P60615 whole entry, looked up): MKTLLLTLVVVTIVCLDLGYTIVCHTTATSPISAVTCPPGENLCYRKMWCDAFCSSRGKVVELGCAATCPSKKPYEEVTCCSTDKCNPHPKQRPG

Structure (SMILES) | composite z-score [1] | composite z-score [2] | composite z-score [3] | z-score [4] | composite z-score [5] | composite z-score [6] | composite z-score [7] | composite z-score [8] | composite z-score [9] | composite z-score [10] | composite z-score [11] | z-score [12] | composite z-score [13] | composite z-score [14] | composite z-score [15] | composite z-score [16] | composite z-score [17] | composite z-score [18] | composite z-score [19] | composite z-score [20]
CCc1cc2c(nc1CC)CCN(CCC(C)=NOC[C@@H](O)COCc1ccco1)C2 | 1.54 | 0.0564 | 0.202 | -0.0287 (inactive) | 0.529 | 1.3 | 1.78 | 1.5 | 1.7 | 2.1 | -1.51 | -1.59 | 1.48 | -0.729 | -1.77 | 0.0663 | 0.547 | -0.0965 | 1.11 | 0.64
Cc1ccc(F)cc1S(=O)(=O)N[C@@H]1CCN(Cc2ccc(CC(C)C)cc2)C1 | -0.242 | -0.389 | -0.24 | 1.1 (inactive) | -0.253 | -1.12 | -0.397 | -0.301 | -0.0911 | 0.346 | 0.135 | -3.88 | -0.185 | -0.793 | -0.328 | -0.23 | -0.138 | -0.272 | 0.464 | 0.0331
CCCNC(=O)[C@@H]1c2ccccc2C(=O)N(Cc2ccccc2Cl)[C@H]1c1ccc(CO)cc1 | 1.67 | 0.989 | 0.846 | -0.493 (inactive) | 0.619 | 1.28 | 0.192 | 1.34 | 0.649 | 0.341 | 1.22 | -0.656 | 0.531 | 0.936 | 0.375 | -0.0203 | -0.0769 | 0.546 | 0.598 | 0.726
CC(C)CON=C1C[C@@H](O)[C@@H](O)[C@@H]2[C@@H]3C(=O)N(C[C@@H]4CCCO4)C(=O)[C@@H]3CC[C@H]12 | 0.651 | -0.273 | -0.356 | 0.132 (inactive) | 0.505 | 0.33 | 0.265 | 0.417 | 0.24 | 0.07 | 0.595 | 0.392 | 0.781 | 0.0832 | 0.0249 | -0.178 | -0.345 | -0.074 | 0.241 | 0.0141
CN(C)CCCNC(=O)[C@@H]1c2ccccc2C(=O)N(Cc2cc(F)cc(C(F)(F)F)c2)[C@H]1c1ccc(CO)cc1 | 1.75 | -0.132 | 0.17 | -1 (inactive) | 0.159 | 0.922 | 0.368 | -1.1 | 0.0959 | -0.217 | 0.7 | -0.734 | 0.643 | 0.509 | 0.0028 | -0.103 | -0.0904 | 1.39 | 0.886 | -0.0234
CO[C@@H]1COC(=O)[C@@H]2CCCN2C(=O)[C@@H](C)COC(=O)[C@H](COCc2ccccc2)NC(=O)CC=C[C@H]1C | 0.385 | -0.559 | -0.664 | -0.425 (inactive) | 0.613 | 0.575 | 0.239 | 0.478 | 0.356 | -0.235 | 0.929 | 0.323 | 0.39 | -0.142 | -0.713 | -0.0748 | 0.0941 | -0.111 | 0.142 | 0.199
